{
  "source": "PubChem BioAssay AID743358",
  "about": "(Broad Institute, 2014)",
  "note": "Activity calls are given as the source filed them.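 Rule for the calls: active = ATP signal drop in HepG2 cells with fitted half-maximal concentration at most twice the top tested dose; inconclusive = flat curve losing 30 to 70% signal, or poor fit; inactive = the rest.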",
  "data": [
    {"test": "viability loss in HepG2 liver cells – cell-based, luminescence, dry powder, set 9, cytotoxicity control, dose response (AID 743358)", "details": "ATP luminescence, 72 h; series mostly up to 26 µM", "values": [
      {"compound": "CN(C)C(=O)c1ccc(N2CCN(C(=O)c3ccc4c(c3)OCO4)CC2)cc1", "outcome": "inactive"},
      {"compound": "COC(=O)c1ccc(N2CCN(C(=O)c3ccc4c(c3)OCO4)CC2)cc1", "outcome": "inactive"},
      {"compound": "COc1ccc(NC(=O)N2CC[C@@H]3[C@@H](CO)N(C)c4ccc(-c5cccc(F)c5)cc4[C@@H]32)cc1", "outcome": "inactive"},
      {"compound": "CN1c2ccc(-c3cccc(F)c3)cc2[C@@H]2[C@@H](CCN2C(=O)c2ccc3c(c2)OCO3)[C@@H]1CO", "outcome": "inactive"},
      {"compound": "CN1c2ccc(-c3ccc(F)cc3)cc2[C@H]2[C@H](CCN2C(=O)Nc2ccc(F)cc2)[C@H]1CO", "outcome": "inactive"},
      {"compound": "CN1c2ccc(-c3cccc(F)c3)cc2[C@H]2[C@H](CCN2C(=O)CCCCCCN)[C@H]1CO", "outcome": "inactive"},
      {"compound": "CC(=O)c1ccc(N2CCN(C(=O)c3ccc4c(c3)OCO4)[C@H](C)C2)cc1", "outcome": "inactive"},
      {"compound": "CN1c2ccc(-c3ccc(F)cc3)cc2[C@H]2[C@H](CCN2C(=O)Cc2ccccn2)[C@H]1CO", "outcome": "inactive"},
      {"compound": "CN1c2ccc(-c3cccc(F)c3)cc2[C@H]2[C@H](CCN2C(=O)c2ccc3c(c2)OCO3)[C@@H]1CO", "outcome": "inactive"},
      {"compound": "CNC(=O)c1ccc(N2CCN(C(=O)c3ccc4c(c3)OCO4)CC2)cc1", "outcome": "inactive"},
      {"compound": "COCC(=O)N1CC[C@@H]2[C@@H](CO)N(C)c3ccc(-c4cccc(F)c4)cc3[C@@H]21", "outcome": "inactive"},
      {"compound": "CCCNC(=O)N1CC[C@@H]2[C@@H](CO)N(C)c3ccc(-c4ccc(F)cc4)cc3[C@@H]21", "outcome": "inactive"},
      {"compound": "CC(=O)c1ccc(NCCNC(=O)c2ccc3c(c2)OCO3)cc1", "outcome": "inactive"},
      {"compound": "CC(=O)c1ccc(N2CCN(C(=O)c3ccc4c(c3)OCO4)CC2)cc1", "outcome": "inactive"}
    ]}
  ]
}
